# According to the supplement of paper PMC4709259:
# Counter-ions that a name gives are not always drawn. ± gives the standard deviation.
# Test system: Jurkat
# Test: cell count relative to DMSO control (fraction of control); higher = more cells (less growth inhibition)
# Conditions: 48 h
row,SMILES,cell count
1,CN(C)C(=O)C(CCN1CCC(O)(c2ccc(Cl)cc2)CC1)(c1ccccc1)c1ccccc1 [Loperamide·HCl] (concentration: 25 µM),0.572 ± 0.18
2,CC1(C)C[C@@H]1C(=O)N/C(=C\CCCCSC[C@H](N)C(=O)O)C(=O)O [Cilastatin·Na] (concentration: 25 µM),1.03 ± 0.092
3,Nc1nc(=O)n([C@@H]2CS[C@H](CO)O2)cc1F [Emtricitabine] (concentration: 25 µM),0.581 ± 0.14
4,C[C@H]1O[C@H](O[C@H]2[C@H](O)[C@@H](O)[C@@H](O[C@@H]([C@H](O)[C@@H](O)C=O)[C@H](O)CO)O[C@@H]2CO)[C@H](O)[C@@H](O)[C@@H]1N[C@H]1C=C(CO)[C@@H](O)[C@H](O)[C@H]1O [Acarbose] (concentration: 25 µM),0.877 ± 0.15
5,Clc1ccc(CSC(Cn2ccnc2)c2ccc(Cl)cc2Cl)cc1 (configuration not stated) [Sulconazole Nitrate] (concentration: 25 µM),0.923 ± 0.11
6,COc1nc(N)nc2c1ncn2[C@@H]1O[C@H](CO)[C@@H](O)[C@@H]1O [Nelarabine] (concentration: 25 µM),0.201 ± 0.029
7,CC(C)n1c(/C=C/[C@H](O)C[C@H](O)CC(=O)O)c(-c2ccc(F)cc2)c2ccccc21 [Fluvastatin·Na] (concentration: 25 µM),0.492 ± 0.12
8,CC1=C(/C=C/C(C)=C/C=C/C(C)=C/C(=O)O)C(C)(C)CCC1 [Tretinoin] (concentration: 25 µM),1.02 ± 0.11
9,NC(=O)C(c1ccccc1)(c1ccccc1)[C@@H]1CCN(CCc2ccc3c(c2)CCO3)C1 [Darifenacin·HBr] (concentration: 25 µM),0.723 ± 0.087
10,CCc1ccc(CCOc2ccc(CC3SC(=O)NC3=O)cc2)nc1 (configuration not stated) [Pioglitazone·HCl] (concentration: 25 µM),0.906 ± 0.16
11,CO/N=C(\C(=O)N[C@@H]1C(=O)N2C(C(=O)O)=C(CSc3nc(=O)c(=O)[nH]n3C)CS[C@H]12)c1csc(N)n1 [Ceftriaxone·Na] (concentration: 25 µM),1.06 ± 0.073
12,Oc1ccc(C2CNCCc3c2cc(O)c(O)c3Cl)cc1 (configuration not stated) [Fenoldopam Mesylate] (concentration: 25 µM),0.272 ± 0.13
13,CNCCCN1c2ccccc2CCc2ccccc21 [Desipramine·HCl] (concentration: 25 µM),0.721 ± 0.066
14,COC(=O)CCC(=O)CN [Methyl Aminolevulinate·HCl] (concentration: 25 µM),0.739 ± 0.074
15,CC1(C)NC(=O)N(c2ccc([N+](=O)[O-])c(C(F)(F)F)c2)C1=O [Nilutamide] (concentration: 25 µM),0.638 ± 0.066
16,CC(C)(C)NCC(O)COc1cccc2c1CC(O)C(O)C2 (configuration not stated) [Nadolol] (concentration: 25 µM),0.487 ± 0.059
17,CN(N=O)C(=O)N[C@@H]1[C@@H](O)[C@H](O)[C@@H](CO)O[C@@H]1O [Streptozocin] (concentration: 25 µM),0.897 ± 0.034
18,Brc1c(NC2=NCCN2)ccc2nccnc12 [Brimonidine] (concentration: 25 µM),0.9 ± 0.091
19,CN1C(=O)OC(C)(C)C1=O [Trimethadione] (concentration: 25 µM),1.02 ± 0.025
20,NCCCC(N)(C(=O)O)C(F)F (configuration not stated) [Eflornithine·HCl] (concentration: 25 µM),0.985 ± 0.073
21,CC(C)OC(=O)C(C)(C)Oc1ccc(C(=O)c2ccc(Cl)cc2)cc1 [Fenofibrate] (concentration: 25 µM),0.477 ± 0.067
22,CN(C)CCOc1ccc(/C(=C(/CCCl)c2ccccc2)c2ccccc2)cc1 [Toremifene Base] (concentration: 25 µM),0.948 ± 0.079
23,CC(=O)Oc1ccc(C(c2ccc(OC(C)=O)cc2)c2ccccn2)cc1 [Bisacodyl] (concentration: 25 µM),0.813 ± 0.09
24,C#C[C@]1(O)CC[C@H]2[C@@H]3CCc4cc(OC)ccc4[C@H]3CC[C@@]21C [Mestranol] (concentration: 25 µM),0.91 ± 0.12
25,CN(C)CCC(c1ccc(Br)cc1)c1ccccn1 (configuration not stated) [Brompheniramine Maleate] (concentration: 25 µM),1 ± 0.14
26,OCCN1CCN(CCCN2c3ccccc3Sc3ccc(Cl)cc32)CC1 [Perphenazine] (concentration: 2.5 µM),0.556 ± 0.11
27,CC(=O)N[C@@H](CS)C(=O)O [Acetylcysteine] (concentration: 25 µM),0.772 ± 0.059
